HPGD inh – blocks human HPGD enzyme activity; purified HPGD, NADH fluorescence kinetic, PGE2 substrate; P15428; Potency, µM, for the others: at the top dose activity change, negative = inhibition, usual class: inhibitors; 4.3% of 150,000 active; further: potency means the concentration at half of the fitted maximal effect
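NADH formation kinetics: reaction with 30 uM PGE2 and 1 mM NAD+ (final), 20 nM enzyme, Tris-HCl pH 8 with Tween 20, after 15 min compound preincubation at room temperature. Fluorescence change, last versus first of five reads.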
ALDH1A1 block – inhibitors of human aldehyde dehydrogenase 1A1; P00352; Purified ALDH1A1, NADH fluorescence, propionaldehyde substrate; Potency, µM (doses to about 75.3 µM), without a hit: at the highest dose activity, negative = inhibition, hits mostly inhibitors; 7.3% of 220,000 active;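 further: potency means the concentration at half of the fitted maximal effect; plate controls were no enzyme wells and a reference inhibitor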
Target sequence (P00352 whole entry, looked up): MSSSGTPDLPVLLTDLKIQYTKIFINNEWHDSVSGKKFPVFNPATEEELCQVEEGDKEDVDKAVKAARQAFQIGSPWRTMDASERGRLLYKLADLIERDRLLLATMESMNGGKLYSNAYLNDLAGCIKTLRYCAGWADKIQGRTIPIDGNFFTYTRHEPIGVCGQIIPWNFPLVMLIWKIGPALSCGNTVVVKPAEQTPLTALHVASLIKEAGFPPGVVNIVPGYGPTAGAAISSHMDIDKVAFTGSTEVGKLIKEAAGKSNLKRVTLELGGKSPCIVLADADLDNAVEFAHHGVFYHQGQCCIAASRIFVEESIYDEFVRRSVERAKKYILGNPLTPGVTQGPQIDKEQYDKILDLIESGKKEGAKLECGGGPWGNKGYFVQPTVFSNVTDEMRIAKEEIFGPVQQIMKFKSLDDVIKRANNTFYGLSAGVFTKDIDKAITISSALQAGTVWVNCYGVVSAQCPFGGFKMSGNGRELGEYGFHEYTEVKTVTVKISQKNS
IMPase cell inh – IMPase inhibition in cells | 120,000 tested, under 10 active | inhibition (IP1 accumulation), % at 46.1 µM | CHO-M1 cells, IP1 accumulation, HTRF TR-FRET ratio | P97697; active means well fitted curve in the direction sought with a large enough effect in the signal ratio, not every such curve was filed as active; inconclusive means small, poorly fitted or top-dose-only effect, or a change in a side signal; inactive means no such curve, though single readings can be large or run the other way; the % refers to the signal ratio;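 further: cells stimulated with carbachol in lithium chloride buffer; plate controls were DMSO basal wells for no effect and reference inhibitor wells for full effect; higher means more IMPase inhibition seen as more IP1 and lower FRET ratio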
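Seeded CHO-M1 cells were dosed with compound at up to 46 uM, stimulated with carbachol for 30 min, then lysed in IP-One detection reagents. Higher IP1 lowers the TR-FRET signal.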
An asterisk follows results filed as active; ? = inconclusive; / = no result shown; ! = not active in a repeat; [ ] = remark or other dose. Hits are enriched below; roughly 9% of the tested compounds scored in any of these assays. Unless noted, the call rests on the fitted dose curve; in most records, active means well fitted inhibition curve with a large enough effect (not every such curve was filed as active); inconclusive means small, poorly fitted or top-dose-only effect, or another doubt; inactive means no such curve, though single readings can be large or run the other way. Unless noted, on the % scale 0 is the no-effect control and ±100 the full control effect.

SMILES | HPGD inh | ALDH1A1 block | IMPase cell inh
Cc1ccc(Nc2nc3c(s2)CCC3)c(C)c1 | -12% | ? | -3[0.369 µM]
CCN(CC)S(=O)(=O)c1cccc(NC(=O)c2ccc(C#N)cc2)c1 | / | -4% | /
CCOC(=O)c1cnc(/N=C/N(C)C)s1 | / | 0% | /
CC(C)(C)NC(=O)CN(C(=O)C1CSC(=O)C1)c1ccccc1F (stereo not given) | / | -2% | /
C=CCn1c(SCC(=O)C(C)(C)C)nnc1-c1ccccn1 | -21% | ? | 2
CN(c1ccccc1)S(=O)(=O)c1cc(C(=O)OCC(N)=O)ccc1Cl | / | 21% | /
Cc1cc(C(=O)OCC(=O)c2cccc([N+](=O)[O-])c2)c2cccc(C)c2n1 | -21% | 22µM* | -1
C#CCN(C)CCCOc1ccc(Cl)cc1Cl | 14µM* | 5% | -8[20.6 µM]
CN(c1ccccc1C(=O)Nc1cccc(Cl)c1Cl)S(C)(=O)=O | -4% | 12% | 1
C=CCN1C(=O)/C(=C/c2ccc(OCC(=O)O)cc2)S/C1=N/c1nccs1 | -19% | 5µM* | /
O=C1c2ccccc2NC(c2ccc(O)cc2)N1Cc1ccco1 (stereo not given) | ? | ? | -3
O=C(CSc1nnc(Cc2cccs2)n1-c1ccccc1)NC1CCCCC1 | -18% | -14% | 0
CCCOc1ccc(/C=C/C(=O)Nc2ccc([N+](=O)[O-])cc2)cc1 | / | 5% | 3
Cn1cccc1/C=N\NC(=O)Cc1ccc(Br)c2ccccc12 | / | 1% | /
Nc1ccccc1SC1CC(=O)N(c2ccc(Cl)c(Cl)c2)C1=O (stereo not given) | / | 2% | /
CCCC(=O)Nc1ccc(-c2ccc(NC(=O)CCC)cc2)cc1 | -17% | 5% | -9
COC(=O)c1ccc(NC(=S)N2CCC(C(N)=O)CC2)cc1 | ? | -3% | -1
CCN(Cc1ccncc1)Cc1c(O)ccc2cc(Br)ccc12 | / | 0.56µM* | /
O=C(O)P(=O)(O)O | -12% | 1% | /
CC1=NN(c2ccccc2)C(=O)/C1=C\c1c(C)[nH]n(-c2ccccc2)c1=O | -16% | -2% | 6
O=C(NN1C(=O)/C(=C/C=C/c2ccccc2)SC1=S)c1ccncc1 | / | 4.5µM* | /
CC(=O)Nc1ccc(C(C#N)c2ccccc2)cc1 (stereo not given) | / | 14µM* | /
O=C(O)c1ccc(CSc2nc(-c3ccccc3)cc(C(F)(F)F)n2)cc1 | -14% | 8% | /
CCOc1cc(/C=C/c2cc(C(=O)O)c3ccccc3n2)ccc1O | -17% | 0% | /
CC1(C)C(=O)OC(c2c(F)c(F)c(F)c(F)c2F)C2(CCCCC2)C1=O (stereo not given) | -1% | 9% | 14
SMILES | HPGD inh | ALDH1A1 block | IMPase cell inh
Cc1ccc(C(=O)NC(=S)Nc2ccc3c(c2)OCCO3)c(C)c1 | -2% | ? | 5
CCc1nc2ccccc2c(C(=O)OCC(=O)C(C)(C)C)c1C | / | -6% | /
C[C@](N)(Cc1ccc(O)c(O)c1)C(=O)O | ? | 5.6µM*! | -4
FC(F)(F)c1cccc(NC(=S)NCC2COc3ccccc3O2)c1 (stereo not given) | ? | -1% | /
O=C(c1cccc(-c2ccc(O)cc2)c1)N1CCOCC1 | 16µM* | -5% | -4
Cc1cc2cc(CN(Cc3ccc4c(c3)OCO4)C(=O)c3cnccn3)c3nnnn3c2cc1C | -18% | 14µM* | 0
Cc1ccc2oc(=O)c3cc(C(=O)NCc4ccco4)sc3c2c1 | -30% | ? | 6
CN(C)CC(C)(C)CNS(=O)(=O)c1ccc(Cl)s1 | / | -3% | /
Cn1c(CSc2nc3ccc(Br)cc3[nH]2)nc2ccccc21 | -7% | 4% | 4
O=C(CN1C(=O)NC2(CCCCCCC2)C1=O)N1CCN(C(=O)c2ccco2)CC1 | 1% | 11µM* | -11
CCc1ccccc1NC(=O)CSc1nnc(-c2ccco2)n1N | -5% | -9% | -10
Cc1cc(C)c(C#N)c(Cl)n1 | -4% | 4% | /
COc1ccc(NC(=O)c2c(NC(=O)CCC(=O)O)sc(-c3ccccc3)c2C)cc1 | / | 8.9µM* | /
C/C=C(\C)c1nnc(NC(=O)c2ccco2)s1 | -9% | -1% | 2
O=S(=O)(NCC(c1cccnc1)N1CCN(c2ccccc2)CC1)c1cccs1 (stereo not given) | -11% | 2.5µM* | -5
O=C1[C@@H]2[C@@H]3C[C@@H]([C@H]4ON=C(c5ccc(OCc6ccccc6)cc5)[C@@H]34)[C@@H]2C(=O)N1c1ccc2c(c1)OCO2 | -13% | 2% | 11
CN(C(=O)COc1ccc(Br)cc1Cl)C1CCCCC1 | / | 1% | /
CCCCS(=O)(=O)N1C2=NC(C(=O)OC)=C(C(=O)OC)[C@@H]3N(C)c4ccccc4[C@]23C[C@H]1C(=O)OC | -5% | 6%[13.5 µM] | /
CCN(CC)CCNC(=O)c1ccc(N2CCCCC2)c(NS(=O)(=O)c2ccc(C)cc2)c1 | -8% | 20µM* | 4
COc1ccc(NC(=O)/C(Cl)=C(/Cl)S(=O)Cc2ccccc2)cn1 (stereo not given) | ? | 13µM* | 15

Screening data from PubChem BioAssay.
